In PubChem BioAssay (NCI):
Compounds without any hit were thinned out: in the full panel of roughly 83,000, 20% have a hit.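 Single-dose data. Exposure time 48 hours. Values below 10 considered active.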 Values without a mark were called inactive. Activity calls are given as the source filed them.

Tests used:
Experiment in all cases: NCI-60 one-dose screen, 48 h (100 = growth as untreated, 0 = no growth, -100 = all killed)
Conditions in all cases: 10 µM unless noted
NCI-H23 lung = test system: NCI-H23 lung
NCI-H226 lung = test system: NCI-H226 lung
NCI-H322M lung = test system: NCI-H322M lung
HOP-62 NSCLC = test system: HOP-62 NSCLC
NCI-H460 lung = test system: NCI-H460 lung
HOP-92 NSCLC = test system: HOP-92 NSCLC
NCI-H522 lung = test system: NCI-H522 lung
786-0 renal = test system: 786-0 renal
COLO 205 colon = test system: COLO 205 colon
DU-145 prostate = test system: DU-145 prostate
K-562 leukemia = test system: K-562 leukemia
MALME-3M melanoma = test system: MALME-3M melanoma
MDA-MB-231 breast = test system: MDA-MB-231 breast
RXF 393 renal = test system: RXF 393 renal
SF-268 CNS = test system: SF-268 CNS
SF-295 CNS = test system: SF-295 CNS
SF-539 CNS = test system: SF-539 CNS
UACC-257 melanoma = test system: UACC-257 melanoma
M14 melanoma = test system: M14 melanoma
A549/ATCC NSCLC = test system: A549/ATCC NSCLC

Row | Structure (SMILES) | growth (NCI-H23 lung) | growth (NCI-H226 lung) | growth (NCI-H322M lung) | growth (HOP-62 NSCLC) | growth (NCI-H460 lung) | growth (HOP-92 NSCLC) | growth (NCI-H522 lung) | growth (786-0 renal) | growth (COLO 205 colon) | growth (DU-145 prostate) | growth (K-562 leukemia) | growth (MALME-3M melanoma) | growth (MDA-MB-231 breast) | growth (RXF 393 renal) | growth (SF-268 CNS) | growth (SF-295 CNS) | growth (SF-539 CNS) | growth (UACC-257 melanoma) | growth (M14 melanoma) | growth (A549/ATCC NSCLC)
1 | C=CC(=O)Nc1cccc(-c2nc(SC)nc(NCCc3ccc(OC)c(OC)c3)c2C#N)c1 | 47.6% | 40.8% | 90.9% | 75.1% | 74.6% | 62.2% | 39.2% | 68.2% | 77.8% | 56.9% | 31.2% | 54.8% | 64.1% | 59.4% | 61.9% | 43% | 65.6% | 29.7% | 26.9% | –
2 | Cn1c(NCCc2ccc(O)c(O)c2)nc2c1c(=O)n(Cc1ccc(Br)cc1)c(=O)n2C | 86.4% | 84.1% | 87.8% | 108% | 94.3% | 61.1% | -26.6% (active) | 82% | 50.5% | 78.9% | 81% | 81.4% | 69.2% | 81% | 68.4% | 98% | 79.1% | 88.5% | 96.5% | –
3 | CC(=O)Nc1ccc(-n2c(O)c(/C=N/NC(=O)Cc3ccccc3Nc3c(Cl)cccc3Cl)sc2=S)cc1 | 95.4% | 104% | 102% | 99.7% | 101% | 92.7% | 94.2% | 102% | 119% | 105% | 94.6% | 108% | 107% | 105% | 94.4% | 99.4% | 98.4% | 103% | 103% | –
4 | C=C1C(=O)O[C@H]2[C@H]1CC/C(COC(=O)c1cc3cc(OC)ccc3[nH]1)=C\CC[C@@]1(C)O[C@@H]21 | -72.6% (active) | -68.3% (active) | -50.8% (active) | -68.9% (active) | -37% (active) | -62.7% (active) | -91.4% (active) | -87.6% (active) | -71.3% (active) | -94.4% (active) | 0.302% (active) | -85.3% (active) | -71.6% (active) | -95.1% (active) | -82.8% (active) | 47.5% | -93.4% (active) | -89.6% (active) | -52.9% (active) | –
5 | O=C(/C=C/c1cccc(Cl)c1)c1ccc(O)c(CN2CCN(c3cc4c(cc3F)c(=O)c(C(=O)O)cn4C3CC3)CC2)c1 | 56.4% | 62% | 37.8% | 37.2% | 44% | 21.8% | 17.3% | 33.6% | 136% | 34.6% | 20.4% | 44.1% | 70.5% | 39.5% | 36.9% | 43.5% | 40.9% | 80.5% | 43% | –
6 | O=S(=O)(Nc1ccc(OC(F)F)cc1)c1ccc(-c2cnc(C3CC3)o2)cc1 | 73.4% | 74.1% | 95.7% | 66.6% | 79.1% | 59.3% | 43% | 84% | 97.2% | 90.5% | 19.8% | 76.5% | 70.2% | 81.9% | 75.4% | 53.3% | 79.2% | 75% | 50.9% | –
7 | CS(=O)(=O)c1ccc(-n2nc(-c3ccc(Br)cc3)c3ccccc3c2=O)cc1 | 95% | 100% | 109% | 97.2% | 99.1% | 85.7% | 97% | 121% | 103% | 99.2% | 90.9% | – | 90.1% | 97.1% | 95% | 94% | 96.2% | 97.3% | 107% | –
8 | CC(C)(C)c1cc(C(C)(C)C)cc(S(=O)(=O)Nc2cc3ccccc3cc2C(=O)NCCN)c1 | 85.7% | 73.8% | 64.2% | 83.1% | -20.3% (active) | 50% | 48% | 86.3% | -85.6% (active) | 22.5% | -37% (active) | 55% | 5.92% (active) | 29.1% | 69.3% | 12.4% | 96% | 81% | -59.9% (active) | –
9 | COc1ccc(-n2nc(C)c3c(Nc4ccc(NC(=O)Nc5cc(C(F)(F)F)ccc5F)cc4)ncnc32)cc1 | 32.7% | 73.8% | 11% | -38.6% (active) | 13.7% | 32.9% | -12% (active) | 11.3% | 15.2% | 63.6% | 6.88% (active) | 38.9% | -9.99% (active) | -13.2% (active) | 42.6% | -32.1% (active) | 16.8% | 45% | -29.6% (active) | –
10 | CC(C)(C)CC(C)(C)c1ccc(OCCOCC[N+](C)(C)Cc2ccccc2)cc1 | 2.23% (active) | 31.6% | 47.7% | -56.7% (active) | 1.33% (active) | -58.7% (active) | -44.9% (active) | – | -86.5% (active) | 39.4% | -35.4% (active) | -16.4% (active) | -88.2% (active) | 0.0752% (active) | -54.1% (active) | 41.8% | -64.9% (active) | -90.8% (active) | -27.5% (active) | 25.5%
11 | C=C(C)C1CC(O)C2(C)CCCC3C2C1CC(C)C3(C)CC/C(C)=C/C(O)C1CCC(=O)c2c(OC)cc(OC)cc21 (stereo not given) | 48.9% | 71.2% | 78.9% | 46.7% | 14.7% | 58.5% | 53.6% | 58% | 40.8% | 43.3% | 22% | 52% | 48.6% | 52.7% | 44.5% | 41.4% | 50.8% | 12.6% | 72.7% | –
12 | CNc1ccc(-c2cc(=O)oc3ccc(Cl)cc23)cc1 | 18.5% | 48.1% | 54.4% | 26.2% | 6.78% (active) | 37.3% | -25.3% (active) | 37.3% | -15.1% (active) | 18% | 11% | 110% | 16.2% | 43.1% | 27.6% | 18.1% | -2.97% (active) | 38% | 25.4% | –
13 | c1ccc(-c2c(-c3ccccc3)[n+](Cc3ccc4ccccc4c3)c(-c3ccc(-c4nc5ccccc5s4)cc3)n2Cc2ccc3ccccc3c2)cc1 | -82.1% (active) | -79.2% (active) | -92.1% (active) | -90% (active) | -67.3% (active) | -85.4% (active) | -81.3% (active) | -75.4% (active) | -86.1% (active) | -95.4% (active) | -25.2% (active) | -78% (active) | -84.3% (active) | -95.6% (active) | -76.9% (active) | -99.6% (active) | -88.9% (active) | -87.5% (active) | -80.4% (active) | –
14 | CC(=O)Oc1ccc(Cl)cc1CN(C(C)=O)C1CCCCC1 | 116% | 96.3% | 101% | 102% | 114% | 83.4% | 88.2% | 90% | 104% | 125% | – | 111% | 105% | 101% | 100% | – | 111% | 81.3% | 109% | 106%
15 | O=C1C=CC(=O)N1c1ccc2c(c1)Cc1cc(F)ccc1-2 | 101% | 99.3% | 93% | 93.8% | 111% | 83.4% | 91.1% | 112% | 94% | 112% | – | 94.4% | 92.3% | 92.2% | 99.7% | – | 101% | 64.7% | 107% | 97.9%
16 | COc1cc2nnc3c4cccnc4[nH]c3c2cc1OC | 89.6% | 40.5% | 110% | 96.9% | 25.6% | -40.8% (active) | -75.7% (active) | 7.43% (active) | 50.2% | 37.6% | – | -3.59% (active) | 45.9% | – | 19.4% | 67.4% | 54.9% | -33.4% (active) | 81.2% | 47.2%
